In the supplement of paper PMC10849652:
Of roughly 7,900 targets only a part is listed; those with a hit were picked by preference. About 0.6% of all pairs of compound and target were hits.

Columns and labels:
Test in all cases: log2 fold change, soluble protein after heating vs DMSO (PISA); higher = thermal stabilisation; K562 cells, 10 uM, 30 min; active = over 0.2 and 3.5 SD of the protein, either way, in both replicates (recomputed)
[1] = compound: COC1=CC=C(C=C1)CN2C=CC3=C2C=C(C=C3)C(=O)NO
Outline: (§1)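 Soluble protein was quantified by TMTpro 16plex LC-MS/MS after channel sums were equalised. It was obtained as the supernatant after 21,000xg for 90 min from pooled aliquots of K562 cells (2×10^6 cells/mL, 10 μM compound, 30 min) heated for 3 min across 48°C-58°C and extracted in PBS with 0.5% NP-40 at 4°C. Thermal stability values are relative to control samples and come from duplicates. They are given as log2 fold changes.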

filanesib = compound: CON(C)C(=O)N1N=C(c2cc(F)ccc2F)S[C@@]1(CCCN)c1ccccc1 [filanesib]
Outline: as §1

zotarolimus = compound: CO[C@H]1C[C@@H]2CC[C@@H](C)[C@@](O)(O2)C(=O)C(=O)N2CCCC[C@H]2C(=O)O[C@H]([C@H](C)C[C@@H]2CC[C@H](n3cnnn3)[C@H](OC)C2)CC(=O)[C@H](C)/C=C(\C)[C@@H](O)[C@@H](OC)C(=O)[C@H](C)C[C@H](C)/C=C/C=C/C=C/1C [zotarolimus]
Outline: as §1

idasanutlin = compound: COc1cc(C(=O)O)ccc1NC(=O)[C@@H]1N[C@@H](CC(C)(C)C)[C@](C#N)(c2ccc(Cl)cc2F)[C@H]1c1cccc(Cl)c1F [idasanutlin]
Outline: as §1

[2] = compound: COc1cc2nc(-c3cc(F)ccc3O)nc(N[C@@H]3CNC[C@H]3C(C)(C)O)c2cc1OC
Outline: as §1

lapatinib = compound: CS(=O)(=O)CCNCc1ccc(-c2ccc3ncnc(Nc4ccc(OCc5cccc(F)c5)c(Cl)c4)c3c2)o1 [lapatinib]
Outline: as §1

[3] = compound: CS(=O)(=O)c1ccc(-c2cnc(N)c(C(=O)Nc3ccccc3)n2)cc1
Outline: as §1

crizotinib = compound: C[C@@H](Oc1cc(-c2cnn(C3CCNCC3)c2)cnc1N)c1c(Cl)ccc(F)c1Cl [crizotinib]
Outline: as §1

[4] = compound: C[C@@H]1COCCN1C2=NC(=NC(=C2)C3(CC3)S(=O)(=O)C)C4=C5C=CNC5=CC=C4
Outline: as §1

[5] = compound: C[C@H](C1=CC=C(C=C1)C(=O)NC2=C3C=CNC3=NC=C2)N
Outline: as §1

duvelisib = compound: C[C@H](Nc1ncnc2nc[nH]c12)c1cc2cccc(Cl)c2c(=O)n1-c1ccccc1 [duvelisib]
Outline: as §1

tozasertib = compound: Cc1cc(Nc2cc(N3CCN(C)CC3)nc(Sc3ccc(NC(=O)C4CC4)cc3)n2)n[nH]1 [tozasertib]
Outline: as §1

[6] = compound: Cc1cc(SCc2sc(-c3ccc(C(F)(F)F)cc3)nc2C)ccc1OCC(=O)O
Outline: as §1

doramapimod = compound: Cc1ccc(-n2nc(C(C)(C)C)cc2NC(=O)Nc2ccc(OCCN3CCOCC3)c3ccccc23)cc1 [doramapimod]
Outline: as §1

ispinesib = compound: Cc1ccc(C(=O)N(CCCN)[C@@H](c2nc3cc(Cl)ccc3c(=O)n2Cc2ccccc2)C(C)C)cc1 [ispinesib]
Outline: as §1

alisertib = compound: COc1cc(Nc2ncc3c(n2)-c2ccc(Cl)cc2C(c2c(F)cccc2OC)=NC3)ccc1C(=O)O [alisertib]
Outline: as §1

gefitinib = compound: COc1cc2ncnc(Nc3ccc(F)c(Cl)c3)c2cc1OCCCN1CCOCC1 [gefitinib]
Outline: as §1

[7] = compound: COc1cccc2cc(-c3nc([C@H]4CC[C@H](C(=O)O)CC4)n4ncnc(N)c34)[nH]c12
Outline: as §1

pictilisib = compound: CS(=O)(=O)N1CCN(Cc2cc3nc(-c4cccc5[nH]ncc45)nc(N4CCOCC4)c3s2)CC1 [pictilisib]
Outline: as §1

gandotinib = compound: Cc1cc(Nc2cc(CN3CCOCC3)c3nc(C)c(Cc4ccc(Cl)cc4F)n3n2)n[nH]1 [gandotinib]
Outline: as §1

Measured: log2 fold change

RPAIN isoform 8 (UniProt Q86UA6)
Chain of UniProt Q86UA6 (Q86UA6 whole entry, looked up): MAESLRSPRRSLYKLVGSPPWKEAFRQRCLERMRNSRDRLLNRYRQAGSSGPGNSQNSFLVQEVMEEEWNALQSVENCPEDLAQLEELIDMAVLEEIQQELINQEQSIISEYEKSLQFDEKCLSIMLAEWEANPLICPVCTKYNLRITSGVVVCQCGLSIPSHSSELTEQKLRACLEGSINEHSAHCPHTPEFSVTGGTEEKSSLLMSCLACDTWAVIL
inactive: [1] -0.055 | filanesib 0.006 | zotarolimus 0.028 | idasanutlin 0.109 | [2] -0.061 | lapatinib -0.063 | [3] -0.024 | crizotinib 0.144 | [4] 0.385 | [5] -0.039 | duvelisib 0.123 | tozasertib 0.07 | [6] 0.078 | doramapimod -0.04 | ispinesib -0.155

SLC1A3 (UniProt P43003)
Chain of UniProt P43003 (P43003 whole entry, looked up): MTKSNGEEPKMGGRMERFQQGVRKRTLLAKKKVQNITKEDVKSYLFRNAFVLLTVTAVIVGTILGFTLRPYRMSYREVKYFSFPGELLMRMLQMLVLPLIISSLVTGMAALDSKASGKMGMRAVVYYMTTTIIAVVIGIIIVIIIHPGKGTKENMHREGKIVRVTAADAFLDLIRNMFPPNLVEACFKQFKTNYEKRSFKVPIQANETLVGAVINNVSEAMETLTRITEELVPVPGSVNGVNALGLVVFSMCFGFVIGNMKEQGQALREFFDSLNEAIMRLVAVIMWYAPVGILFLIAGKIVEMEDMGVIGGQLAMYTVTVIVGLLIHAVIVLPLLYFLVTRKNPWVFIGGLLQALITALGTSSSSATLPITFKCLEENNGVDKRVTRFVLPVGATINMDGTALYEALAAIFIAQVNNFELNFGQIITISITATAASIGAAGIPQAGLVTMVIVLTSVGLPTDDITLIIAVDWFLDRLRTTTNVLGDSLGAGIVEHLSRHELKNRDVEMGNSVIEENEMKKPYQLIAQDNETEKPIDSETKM
inactive: zotarolimus -0.097 | idasanutlin 0 | alisertib 0.017 | [2] 0.118 | gefitinib -0.023 | [7] 0.012 | lapatinib -0.03 | pictilisib 0.02 | [4] 0.167 | [5] -0.039 | duvelisib -0.084 | gandotinib -0.042 | tozasertib -0.194 | [6] 0.201 | ispinesib 0.126

RICTOR isoform 3 (UniProt Q6R327)
inactive: filanesib -0.028 | idasanutlin -0.066 | [2] 0.003 | gefitinib 0.059 | lapatinib 0.186 | pictilisib -0.062 | [3] -0.017 | [4] -0.146 | duvelisib -0.027 | gandotinib -0.015 | tozasertib -0.127 | [6] -0.072

RMDN2 isoform 2 (UniProt Q96LZ7)
inactive: [1] 0.008 | alisertib 0.389 | gefitinib -0.418 | [7] 0.191 | crizotinib 0 | doramapimod 0.145 | ispinesib -0.112

RPS19 (UniProt M0R2L9)
inactive: idasanutlin -0.034 | alisertib -0.463 | [2] -0.158 | gefitinib 0.375 | [7] -0.331 | lapatinib -0.341 | tozasertib -0.034

RAP2C (UniProt Q9Y3L5)
Chain of UniProt Q9Y3L5 (Q9Y3L5 whole entry, looked up): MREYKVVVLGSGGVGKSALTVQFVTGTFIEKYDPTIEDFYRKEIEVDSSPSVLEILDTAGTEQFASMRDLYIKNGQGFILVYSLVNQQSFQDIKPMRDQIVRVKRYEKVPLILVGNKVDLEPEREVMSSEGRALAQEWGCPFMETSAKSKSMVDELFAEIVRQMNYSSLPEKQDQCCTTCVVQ
active: pictilisib -0.799 | gandotinib -0.742
inactive: filanesib -0.011 | zotarolimus -0.031 | idasanutlin 0.008 | alisertib -0.073 | [2] 0.016 | gefitinib -0.01 | [7] 0.031 | lapatinib 0.1 | [3] -0.046 | [4] 0.007 | [5] -0.144 | duvelisib 0.06 | tozasertib -0.039 | [6] -0.108 | ispinesib 0.009

RNF185 (UniProt Q96GF1)
Chain of UniProt Q96GF1 (Q96GF1 whole entry, looked up): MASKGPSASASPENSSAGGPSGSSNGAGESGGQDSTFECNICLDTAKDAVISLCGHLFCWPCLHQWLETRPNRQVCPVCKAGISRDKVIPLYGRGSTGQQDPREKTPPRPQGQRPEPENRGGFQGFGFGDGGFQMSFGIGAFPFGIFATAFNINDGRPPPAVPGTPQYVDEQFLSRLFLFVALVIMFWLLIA
inactive: zotarolimus 0.117 | idasanutlin -0.143 | alisertib -0.145 | [2] -0.175 | gefitinib 0.007 | [7] -0.016 | lapatinib -0.111 | pictilisib 0.076 | [5] -0.036 | gandotinib 0.104 | tozasertib -0.112 | ispinesib -0.024

RBMY1E (UniProt A6NEQ0)
active: [2] -0.476
inactive: [1] 0.078 | zotarolimus 0.083 | alisertib -0.035 | gefitinib -0.07 | [7] 0.126 | lapatinib 0.044 | pictilisib 0.015 | crizotinib -0.122 | [5] -0.12 | gandotinib -0.137 | tozasertib 0.113 | doramapimod -0.007 | ispinesib -0.148

SF3B5 (UniProt Q9BWJ5)
Chain of UniProt Q9BWJ5 (Q9BWJ5 whole entry, looked up): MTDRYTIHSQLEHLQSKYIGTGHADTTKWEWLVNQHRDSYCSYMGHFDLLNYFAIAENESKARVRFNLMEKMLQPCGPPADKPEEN
inactive: [1] 0.19 | filanesib 0.2 | idasanutlin 0.085 | alisertib -0.122 | [2] -0.026 | gefitinib 0.027 | [7] 0.044 | lapatinib -0.051 | pictilisib -0.069 | [3] 0.027 | crizotinib -0.012 | [4] 0.176 | duvelisib 0.358 | gandotinib 0.087 | tozasertib -0.152 | [6] 0.002 | doramapimod -0.089

RBM26 isoform 3 (UniProt Q5T8P6)
inactive: filanesib 0.004 | idasanutlin 0.167 | [3] 0.066

RALGPS2 (UniProt Q86X27)
Chain of UniProt Q86X27 (Q86X27 whole entry, looked up): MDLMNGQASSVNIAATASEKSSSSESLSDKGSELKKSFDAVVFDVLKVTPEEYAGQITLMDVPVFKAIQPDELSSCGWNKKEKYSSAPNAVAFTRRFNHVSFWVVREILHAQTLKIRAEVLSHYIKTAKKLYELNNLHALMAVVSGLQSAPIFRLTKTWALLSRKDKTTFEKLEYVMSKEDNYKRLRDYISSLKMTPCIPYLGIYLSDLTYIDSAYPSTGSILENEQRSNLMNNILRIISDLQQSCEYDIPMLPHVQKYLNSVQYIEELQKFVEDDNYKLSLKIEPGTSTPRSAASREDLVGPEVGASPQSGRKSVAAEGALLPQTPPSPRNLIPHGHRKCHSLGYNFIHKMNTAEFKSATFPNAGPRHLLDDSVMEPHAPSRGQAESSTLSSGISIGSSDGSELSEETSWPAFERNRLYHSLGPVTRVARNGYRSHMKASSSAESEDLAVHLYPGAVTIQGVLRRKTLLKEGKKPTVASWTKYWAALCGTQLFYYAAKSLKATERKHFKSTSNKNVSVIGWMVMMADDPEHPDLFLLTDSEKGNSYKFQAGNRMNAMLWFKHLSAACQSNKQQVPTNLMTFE
inactive: [1] 0.246 | zotarolimus 0.038 | idasanutlin -0.062 | alisertib 0.109 | [7] 0.132 | pictilisib 0.165 | crizotinib -0.237 | [4] -0.199 | [5] 0.222 | duvelisib -0.117 | gandotinib 0.08 | tozasertib -0.112 | [6] 0.106 | doramapimod 0.289

RUNX1 isoform 8 (UniProt Q01196)
Chain of UniProt Q01196 (Q01196 whole entry, looked up): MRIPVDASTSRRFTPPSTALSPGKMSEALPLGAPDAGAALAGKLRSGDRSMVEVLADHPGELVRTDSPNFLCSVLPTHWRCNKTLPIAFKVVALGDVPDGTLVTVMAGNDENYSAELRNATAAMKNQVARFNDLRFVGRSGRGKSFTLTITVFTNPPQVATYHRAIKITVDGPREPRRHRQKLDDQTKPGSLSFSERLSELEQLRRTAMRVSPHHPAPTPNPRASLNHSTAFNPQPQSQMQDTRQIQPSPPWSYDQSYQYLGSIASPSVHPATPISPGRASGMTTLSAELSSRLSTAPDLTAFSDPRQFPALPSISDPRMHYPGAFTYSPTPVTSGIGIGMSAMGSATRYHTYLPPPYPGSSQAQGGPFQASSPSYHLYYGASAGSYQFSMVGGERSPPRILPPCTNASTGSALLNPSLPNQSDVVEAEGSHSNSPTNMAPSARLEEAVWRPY
inactive: [1] -0.055 | filanesib -0.084 | idasanutlin 0.075 | alisertib -0.292 | [2] 0.053 | gefitinib -0.074 | [7] -0.011 | lapatinib -0.001 | pictilisib 0.24 | [3] 0.106 | crizotinib -0.066 | [4] 0.089 | duvelisib -0.045 | gandotinib 0.088 | [6] 0.178 | doramapimod 0.054 | ispinesib 0.155

RPS3 (UniProt E9PJN9)
inactive: pictilisib 0.129 | duvelisib 0.102 | gandotinib -0.017 | tozasertib -0.215 | [6] 0.148 | ispinesib -0.224

SEPTIN5 (UniProt G3XAH0)
inactive: filanesib -0.044 | zotarolimus 0.045 | idasanutlin 0.027 | alisertib 0.003 | [2] 0.011 | gefitinib -0.057 | [7] 0.036 | lapatinib 0.094 | pictilisib 0.051 | [3] -0.042 | [4] 0.087 | [5] -0.089 | duvelisib -0.032 | gandotinib -0.153 | tozasertib -0.028 | [6] -0.036 | ispinesib -0.017

RNF220 isoform 3 (UniProt Q5VTB9)
Chain of UniProt Q5VTB9 (Q5VTB9 whole entry, looked up): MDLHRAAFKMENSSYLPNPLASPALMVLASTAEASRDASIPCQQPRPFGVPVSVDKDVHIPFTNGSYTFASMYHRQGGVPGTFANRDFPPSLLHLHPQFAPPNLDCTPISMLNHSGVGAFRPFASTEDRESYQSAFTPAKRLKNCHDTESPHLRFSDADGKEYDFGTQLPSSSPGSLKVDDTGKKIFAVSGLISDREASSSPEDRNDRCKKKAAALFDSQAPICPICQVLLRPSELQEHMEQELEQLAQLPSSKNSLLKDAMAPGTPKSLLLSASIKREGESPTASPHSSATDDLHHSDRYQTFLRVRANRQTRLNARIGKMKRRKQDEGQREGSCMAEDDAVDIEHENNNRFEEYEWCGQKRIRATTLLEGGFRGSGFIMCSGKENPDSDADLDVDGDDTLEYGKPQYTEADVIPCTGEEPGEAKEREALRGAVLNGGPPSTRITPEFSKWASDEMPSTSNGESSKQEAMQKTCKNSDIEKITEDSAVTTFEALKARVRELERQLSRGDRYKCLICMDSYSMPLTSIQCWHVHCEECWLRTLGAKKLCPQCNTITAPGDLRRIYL
inactive: idasanutlin 0.073 | [2] -0.153 | lapatinib 0.261

RNF26 (UniProt Q9BY78)
Chain of UniProt Q9BY78 (Q9BY78 whole entry, looked up): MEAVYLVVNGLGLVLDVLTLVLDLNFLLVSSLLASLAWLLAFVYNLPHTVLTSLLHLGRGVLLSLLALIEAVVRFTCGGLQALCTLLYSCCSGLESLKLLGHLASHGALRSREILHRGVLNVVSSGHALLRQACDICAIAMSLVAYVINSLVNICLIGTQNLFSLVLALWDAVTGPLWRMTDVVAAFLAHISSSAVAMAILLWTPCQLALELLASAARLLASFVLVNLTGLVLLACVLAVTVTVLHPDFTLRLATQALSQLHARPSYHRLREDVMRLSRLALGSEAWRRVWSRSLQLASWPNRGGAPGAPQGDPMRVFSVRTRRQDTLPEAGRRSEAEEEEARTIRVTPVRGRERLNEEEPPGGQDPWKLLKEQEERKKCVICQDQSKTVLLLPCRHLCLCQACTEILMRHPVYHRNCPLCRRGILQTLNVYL
inactive: pictilisib 0.065 | gandotinib 0.008 | ispinesib -0.829

SH3PXD2B (UniProt A1X283)
inactive: filanesib -0.06 | zotarolimus -0.003 | idasanutlin -0.174 | alisertib -0.02 | gefitinib 0.149 | [7] -0.037 | pictilisib 0.162 | [3] 0.002 | [4] 0.246 | [5] 0.055 | gandotinib 0.077 | tozasertib -0.1

RPS6KA5 (UniProt O75582)
Chain of UniProt O75582 (O75582 whole entry, looked up): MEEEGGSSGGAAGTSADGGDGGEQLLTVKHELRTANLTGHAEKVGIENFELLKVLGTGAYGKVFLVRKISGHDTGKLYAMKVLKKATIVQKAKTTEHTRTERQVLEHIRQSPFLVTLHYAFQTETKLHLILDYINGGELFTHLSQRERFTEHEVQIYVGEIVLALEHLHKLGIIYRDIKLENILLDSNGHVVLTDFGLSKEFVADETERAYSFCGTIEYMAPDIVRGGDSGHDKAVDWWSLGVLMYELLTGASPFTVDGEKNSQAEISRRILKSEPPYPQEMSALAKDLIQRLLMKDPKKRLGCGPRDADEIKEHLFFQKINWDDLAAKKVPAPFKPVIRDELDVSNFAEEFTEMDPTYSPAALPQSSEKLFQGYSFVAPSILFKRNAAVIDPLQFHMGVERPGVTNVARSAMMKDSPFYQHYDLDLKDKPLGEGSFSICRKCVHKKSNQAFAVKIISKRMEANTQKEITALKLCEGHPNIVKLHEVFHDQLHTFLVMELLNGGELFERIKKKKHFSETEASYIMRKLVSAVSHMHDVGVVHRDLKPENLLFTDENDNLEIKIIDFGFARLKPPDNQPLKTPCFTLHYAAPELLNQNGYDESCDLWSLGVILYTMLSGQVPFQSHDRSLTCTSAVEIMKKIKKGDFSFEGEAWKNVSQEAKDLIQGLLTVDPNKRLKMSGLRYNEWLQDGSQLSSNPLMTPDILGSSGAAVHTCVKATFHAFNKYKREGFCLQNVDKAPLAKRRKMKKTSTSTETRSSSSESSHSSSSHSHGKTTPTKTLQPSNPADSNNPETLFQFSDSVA
inactive: [1] -0.276 | alisertib -0.076 | [2] -0.185 | [7] 0.131 | lapatinib 0.057 | crizotinib -0.393 | [4] 0.045 | doramapimod -0.016 | ispinesib 0.018

SAMD4B (UniProt Q5PRF9)
Chain of UniProt Q5PRF9 (Q5PRF9 whole entry, looked up): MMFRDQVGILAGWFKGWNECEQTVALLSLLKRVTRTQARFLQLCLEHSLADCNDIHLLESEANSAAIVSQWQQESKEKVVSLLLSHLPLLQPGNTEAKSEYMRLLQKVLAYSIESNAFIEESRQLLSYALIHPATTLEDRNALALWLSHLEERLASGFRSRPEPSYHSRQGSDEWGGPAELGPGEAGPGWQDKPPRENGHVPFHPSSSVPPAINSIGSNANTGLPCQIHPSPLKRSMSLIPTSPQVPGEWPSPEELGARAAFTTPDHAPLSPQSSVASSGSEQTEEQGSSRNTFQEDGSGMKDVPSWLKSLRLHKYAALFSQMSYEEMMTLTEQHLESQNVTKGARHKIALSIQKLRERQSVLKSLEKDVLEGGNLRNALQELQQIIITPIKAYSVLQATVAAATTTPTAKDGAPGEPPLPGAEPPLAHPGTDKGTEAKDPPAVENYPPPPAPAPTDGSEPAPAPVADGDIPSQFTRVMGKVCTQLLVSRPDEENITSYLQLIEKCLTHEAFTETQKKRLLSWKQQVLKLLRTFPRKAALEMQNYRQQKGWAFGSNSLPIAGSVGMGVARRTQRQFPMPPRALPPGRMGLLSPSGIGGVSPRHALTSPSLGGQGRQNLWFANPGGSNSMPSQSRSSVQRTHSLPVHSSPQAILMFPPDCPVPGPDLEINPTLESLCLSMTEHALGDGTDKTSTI
active: crizotinib -0.527
inactive: [1] 0.075 | filanesib 0.139 | zotarolimus 0.072 | [2] 0.14 | gefitinib 0.146 | lapatinib -0.036 | pictilisib -0.044 | [3] -0.102 | [4] -0.036 | [5] 0.009 | duvelisib -0.067 | gandotinib -0.135 | tozasertib -0.154 | [6] 0.029 | doramapimod 0.073 | ispinesib -0.082

RPS3A (UniProt D6R9B6)
inactive: filanesib 0.228 | idasanutlin 0.079 | [3] -0.014 | duvelisib -0.015 | tozasertib -0.134 | [6] 0.069
